Source: PubChem BioAssay
Compounds with a hit are over-represented: about 9.3% of the library has one in this group of screens.
NPC1 prom act: NPC1 promoter activation; Huh7 NPC1 promoter luciferase reporter, 24 h; Potency, µM (doses to about 9.22 µM), for the others: top-dose activation, actives largely listed as activators; 320,000 tested, 2.4% active; also: % of control where 0% means no effect; nearly all actives have a fitted effect of over 60% in size
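Huh7 cells stably carrying NPC1 promoter–luciferase, plated in Opti-MEM with 10% FBS for 2 h, were exposed to compound in DMSO for 24 h at 37 °C; luciferase reagent was added for 10 min and luminescence read.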
Rab9 promoter act: activators of Rab9 promoter; 320,000 tested, 2.8% active; Huh7 Rab9 promoter-luciferase reporter, luminescence, 24 h; Potency, µM (titrated, usually from 9.22 µM), for the others: at the top dose activation, negative = inhibition, usual class: activators; also: % of control where 0% means no effect; nearly all actives have a fitted effect of over 60% in size
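Luciferase signal after 10 min detection reagent at ambient indicates Rab9 promoter upregulation; stably transfected Huh7 cells were treated 24 h with compound in DMSO at 37 °C, 5% CO2.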
ELG1 DNA repair: ELG1-dependent DNA repair inhibition. 330,000 tested, 2.3% active. HEK293T ELG1-luciferase reporter, luminescence, 16 h; DNA damage induced by 5-fluorouridine. Potency, µM (series often up to 46.1 µM), without a hit: top-dose activity change, negative = inhibition, most hits filed as inhibitors; also: % is scaled to controls: 0 for no effect and ±100 for the full control effect; nearly all actives have a fitted effect of over 55% in size
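Step one: seed 2,000 cells per well. Step two: pin-transfer compound or DMSO alongside 5-fluorouridine. Step three: incubate 16 hr, 37 °C, 5% CO2. Step four: add ONE-Glo, wait 30 min, read luminescence.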
SMN2 splice up: enhancers of SMN2 splice variant expression; HEK293 SMN2-luciferase splicing reporter, luminescence, 30-36 h; 210,000 tested, 2.8% active; Potency, µM (highest dose often 46.1 µM), inactives show at the top dose activity change, positive = activation, hits mostly activators; also: % of control where 0% means no effect; nearly all actives have a fitted effect of over 55% in size
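qHTS luciferase splicing reporter: luminescence rises when SMN2 exon 7 is included in transfected HEK293 cells. Compound exposure lasted 30-36 h at 37C, with 4.5 mM final sodium butyrate as control, followed by a ONE-Glo read.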
FLuc modulator: firefly luciferase modulation, counter-screen for miR-21 project; purified FLuc, Km substrates, luminescence inhibition; AID 588342; 360,000 tested, 6.9% active; P08659; Potency, µM (highest dose often 57.5 µM), inactives show top-dose activity change, negative = inhibition, usual class: inhibitors;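 also: plate controls were vehicle for no effect and reference inhibitor for full effect; nearly all actives have a fitted effect of over 55% in size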
Target sequence (P08659 whole entry, looked up): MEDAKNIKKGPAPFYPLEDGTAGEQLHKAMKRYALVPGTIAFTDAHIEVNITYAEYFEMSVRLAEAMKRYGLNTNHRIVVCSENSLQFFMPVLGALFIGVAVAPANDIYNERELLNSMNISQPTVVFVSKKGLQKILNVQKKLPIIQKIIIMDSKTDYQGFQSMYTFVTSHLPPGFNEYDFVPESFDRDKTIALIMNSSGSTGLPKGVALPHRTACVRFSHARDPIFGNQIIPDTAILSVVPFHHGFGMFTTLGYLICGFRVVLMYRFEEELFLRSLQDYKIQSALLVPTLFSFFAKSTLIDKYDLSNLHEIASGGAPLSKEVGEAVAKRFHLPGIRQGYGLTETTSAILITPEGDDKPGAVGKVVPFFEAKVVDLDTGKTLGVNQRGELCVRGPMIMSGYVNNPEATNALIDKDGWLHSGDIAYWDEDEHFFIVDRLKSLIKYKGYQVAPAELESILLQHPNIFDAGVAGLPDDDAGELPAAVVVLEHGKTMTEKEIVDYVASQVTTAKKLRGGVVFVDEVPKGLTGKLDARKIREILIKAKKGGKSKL
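Purified P. pyralis luciferase, 10 nM final, with Km-level 10 uM D-luciferin and 10 uM ATP in 50 mM Tris acetate pH 7.5, 10 mM Mg acetate, 0.01% Tween-20, 0.05% BSA; 6-point qHTS titration about 60 µM downward; luminescence read.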
ELG1 genotoxic: genotoxicity induction in ELG1-luciferase HEK293T cells; HEK293T ELG1-luciferase reporter, luminescence, 16 h; Potency, µM (titrated, usually from 46 µM), for inactives: at the highest dose activity change, positive = activation, most hits filed as activators; 330,000 tested, 1.3% active; also: % of control where 0% means no effect; nearly all actives have a fitted effect of over 60% in size
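HEK293T cells expressing luciferase-tagged ELG1 were exposed to compound or DMSO vehicle for 16 hr at 37 °C and 5% CO2. Luciferase activity was then measured with ONE-Glo after 30 min at room temperature.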
The depositor's hits bear a star. Calls follow the shape of the dose curve; as a rule, active = well fitted curve in the direction sought with a large enough effect; inconclusive = small, poorly fitted or top-dose-only effect, or another doubt; inactive = no such curve, though single readings can be large; an effect the other way counts as inactive or inconclusive. Potency is read from the fitted curve at half-maximal effect.

What do the screens show for `O=C1/C(=C/c2ccc(C(=O)O)cc2)CCC/C1=C\c1ccc(C(=O)O)cc1`?
NPC1 prom act: -1%; Rab9 promoter act: 0%; ELG1 DNA repair: 1%; SMN2 splice up: 18%; FLuc modulator: 3%; ELG1 genotoxic: 2%

How did Cc1ccc(C(=O)Nc2ccc3nccnc3c2)cc1 do in these assays?
NPC1 prom act: 0.89µM*; Rab9 promoter act: 0.45µM*; ELG1 DNA repair: inconclusive; SMN2 splice up: 3.2µM*; FLuc modulator: 0.95µM*; ELG1 genotoxic: inconclusive

Results for CCN(C(=O)CCS(=O)(=O)c1cc2c(cc1Cl)NC(=O)CO2)c1ccccc1 ?
NPC1 prom act: 1%; Rab9 promoter act: 3%; ELG1 DNA repair: 9%; FLuc modulator: 0%; ELG1 genotoxic: 1%

Results for CC(C(=O)O)c1ccc(C(=O)c2ccccc2)s1 (configuration not stated) ?
NPC1 prom act: 6%; Rab9 promoter act: 29%; ELG1 DNA repair: inconclusive; FLuc modulator: 17µM*; ELG1 genotoxic: inconclusive

How did Cc1sc(NC(=O)c2ccccc2)c(C#N)c1-c1ccccc1 do in these assays?
NPC1 prom act: 2.8µM*; Rab9 promoter act: 1.6µM*; ELG1 DNA repair: inconclusive; SMN2 splice up: 8.9µM*; FLuc modulator: 2.4µM*; ELG1 genotoxic: inconclusive

How did COc1ccc(-n2nc(C(=O)NCC(=O)N3CCCCCC3)c3ccccc3c2=O)cc1OC do in these assays?
NPC1 prom act: 12%; Rab9 promoter act: 2%; ELG1 DNA repair: -2%; FLuc modulator: 6.7µM*; ELG1 genotoxic: -5%

What do the screens show for `CC(=O)c1ccc(C(=O)N2CCCC(CO)(Cc3ccccc3C)C2)s1` (configuration not stated)?
NPC1 prom act: 1%; Rab9 promoter act: 5%; ELG1 DNA repair: -1%; FLuc modulator: 1%; ELG1 genotoxic: -1%

Results for Cc1[nH]c2ccccc2c1NC(=O)CN1CCN(c2cccc(C(F)(F)F)c2)CC1 ?
SMN2 splice up: -6%; FLuc modulator: -16%

How did C=CCNc1ncnc2c1cnn2-c1ccc(OC)cc1 do in these assays?
NPC1 prom act: 0.63µM*; Rab9 promoter act: 0.4µM*; ELG1 DNA repair: inconclusive; SMN2 splice up: inconclusive; FLuc modulator: 3.4µM*; ELG1 genotoxic: inconclusive

Results for COc1ccc(C(=O)O/N=C(\N)Cc2ccc(Cl)cc2)cc1OC ?
NPC1 prom act: 7%; Rab9 promoter act: -4%; ELG1 DNA repair: inconclusive; SMN2 splice up: 0%; FLuc modulator: -9%; ELG1 genotoxic: -4%

Results for NC(=O)N/N=C/c1cn(-c2ccccc2)nc1-c1cccnc1 ?
NPC1 prom act: 1%; Rab9 promoter act: -2%; ELG1 DNA repair: 17%; FLuc modulator: 9.5µM*; ELG1 genotoxic: 6%

What do the screens show for `O=C(CN1C(=O)NC2(CCCC2)C1=O)OCc1ccc(Cl)c(Cl)c1`?
NPC1 prom act: -1%; Rab9 promoter act: 0%; ELG1 DNA repair: inconclusive; FLuc modulator: 1%; ELG1 genotoxic: 4%

What do the screens show for `CCc1nnc(NC(=O)CSc2nc(C)c3c(c2C#N)CCCC3)s1`?
NPC1 prom act: inconclusive; Rab9 promoter act: inconclusive; ELG1 DNA repair: inconclusive; FLuc modulator: 8.5µM*; ELG1 genotoxic: 7%

Results for C=C(C)CSc1nc(N)c(C#N)c(-c2ccc(C)cc2)c1C#N ?
SMN2 splice up: 2%; FLuc modulator: 15µM*

What do the screens show for `CCOC(=O)c1cnc2c(C(=O)OCC)cnn2c1N`?
NPC1 prom act: inconclusive; Rab9 promoter act: 4µM*; ELG1 DNA repair: inconclusive; FLuc modulator: inconclusive; ELG1 genotoxic: 9%

Results for NC(=O)c1ccccc1N/C=C/C(=O)c1ccc(F)cc1 ?
NPC1 prom act: 0.71µM*; Rab9 promoter act: 1µM*; ELG1 DNA repair: inconclusive; SMN2 splice up: 18µM*; FLuc modulator: 0.76µM*; ELG1 genotoxic: inconclusive

How did COc1c(S(=O)(=O)N2CCN(C(=O)c3ccco3)CC2)ccc(Cl)c1Cl do in these assays?
NPC1 prom act: 1%; Rab9 promoter act: 0%; ELG1 DNA repair: -16%; FLuc modulator: -3%; ELG1 genotoxic: 4%

Results for COc1ccc(Cn2nnc(C(=O)Nc3ccc4c(c3)OCCO4)c2N)cc1Br ?
NPC1 prom act: -2%; Rab9 promoter act: 13%; ELG1 DNA repair: inconclusive; FLuc modulator: 21µM*; ELG1 genotoxic: 10%

What do the screens show for `Cc1ccccc1C(=O)NC1CC2CCCC(C1)N2Cc1ccc(Cl)cc1` (configuration not stated)?
NPC1 prom act: -5%; Rab9 promoter act: 0%; ELG1 DNA repair: -2%; FLuc modulator: 2%; ELG1 genotoxic: -4%

How did COc1ccccc1N1CCN(CC(O)COc2ccc(S(=O)(=O)N3CCOCC3)cc2)CC1 (configuration not stated) do in these assays?
NPC1 prom act: -1%; Rab9 promoter act: -5%; ELG1 DNA repair: 10µM*; SMN2 splice up: -29%; FLuc modulator: 0%; ELG1 genotoxic: -4%

Results for COc1ccc(CCNC(=O)CCN2C(=O)c3cccc4cccc(c34)C2=O)cc1OC ?
NPC1 prom act: -3%; Rab9 promoter act: inconclusive; ELG1 DNA repair: 3%; SMN2 splice up: 9%; FLuc modulator: 0%; ELG1 genotoxic: 3%

How did Oc1c(C=Nc2cccnc2)sc2ccccc12 do in these assays?
NPC1 prom act: 5%; Rab9 promoter act: 5%; ELG1 DNA repair: inconclusive; SMN2 splice up: 24%; FLuc modulator: 1.9µM*; ELG1 genotoxic: inconclusive

What do the screens show for `Cn1c(=O)c2c(O)c([N+](=O)[O-])c(=O)n(C)c2n(C)c1=O`?
NPC1 prom act: 2%; Rab9 promoter act: -1%; ELG1 DNA repair: 1%; FLuc modulator: -1%; ELG1 genotoxic: -1%

What do the screens show for `CC(NC(=O)c1cc(S(=O)(=O)N2CCOCC2)ccc1F)c1ccc(-n2ccnc2)cc1` (configuration not stated)?
NPC1 prom act: 2%; Rab9 promoter act: 3%; ELG1 DNA repair: -2%; FLuc modulator: 5%; ELG1 genotoxic: 2%

How did O=C(Nc1nc(-c2ccco2)cs1)c1ccccc1 do in these assays?
NPC1 prom act: inconclusive; Rab9 promoter act: inconclusive; ELG1 DNA repair: inconclusive; SMN2 splice up: 7%; FLuc modulator: 11µM*; ELG1 genotoxic: inconclusive

What do the screens show for `O=c1[nH]c(-c2ccc(Cl)cc2)nc(=S)[nH]1`?
NPC1 prom act: -1%; Rab9 promoter act: -1%; ELG1 DNA repair: 10%; FLuc modulator: inconclusive; ELG1 genotoxic: 0%
